# Experimental data as given in PubChem BioAssay.
# Activity calls are given as the source filed them. Unless noted, no rule for the calls is given here.
# Tests used:
# [1] = resazurin metabolic signal in HepG2 cells – cell-based, resazurin fluorescence, 24 h, PK04 Diversity Set, profiling panel (AID 1172); settings: HepG2 viability, higher = more signal; also: test concentration not given here
# [2] = budding yeast growth changes without added modifier – OD600, strain BY4716, 24 h, basal condition, primary screen (AID 1173); settings: S. cerevisiae BY4716 growth, OD600, 24 h; higher = more signal, called active from +8 up or from −8 down
# [3] = viability profiling in MM1S myeloma cells – cell-based, resazurin fluorescence, basal, 24 h, PK04 Diversity Set, profiling panel (AID 1174); settings: higher = more signal, called active from +8 up or from −8 down;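 also: MM1S multiple myeloma cell line; test concentration not given here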
# [4] = target: Dihydroorotate dehydrogenase (quinone), mitochondrial (Plasmodium falciparum (isolate 3D7)) (UniProt Q08210); test: inhibition of P. falciparum DHODH – biochemical, C-terminal His tag, absorbance 600 nm, primary screen (AID 1175); settings: PfDHODH enzyme, DCIP absorbance 600 nm; higher = more signal, called active from +8 up or from −8 down;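 also: recombinant parasite enzyme with a five histidine tag at its C terminus; test concentration not given here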
# Dihydroorotate dehydrogenase (quinone), mitochondrial (Plasmodium falciparum (isolate 3D7)), sequence (Q08210 whole entry, looked up): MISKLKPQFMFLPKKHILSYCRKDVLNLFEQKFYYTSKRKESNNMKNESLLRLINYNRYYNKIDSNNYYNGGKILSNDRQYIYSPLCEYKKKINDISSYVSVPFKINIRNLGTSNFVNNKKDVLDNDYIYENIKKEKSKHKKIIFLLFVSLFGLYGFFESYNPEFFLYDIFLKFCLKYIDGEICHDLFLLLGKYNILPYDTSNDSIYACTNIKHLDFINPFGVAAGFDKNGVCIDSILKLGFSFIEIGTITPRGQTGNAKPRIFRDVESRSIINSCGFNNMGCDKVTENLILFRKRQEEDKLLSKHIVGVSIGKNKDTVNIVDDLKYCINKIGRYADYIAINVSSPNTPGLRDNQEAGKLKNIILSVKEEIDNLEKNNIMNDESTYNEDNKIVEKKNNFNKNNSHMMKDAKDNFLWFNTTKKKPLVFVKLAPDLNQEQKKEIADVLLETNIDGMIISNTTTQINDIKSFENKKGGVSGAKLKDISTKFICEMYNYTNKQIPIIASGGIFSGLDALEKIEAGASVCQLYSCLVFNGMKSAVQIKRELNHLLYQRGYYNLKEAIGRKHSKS
# [5] = inhibition of PAO1 biofilm formation – strain PAO1, LB-PBS medium, absorbance 600 nm, primary screen (AID 1176); also: test concentration not given here; settings: P. aeruginosa PAO1 growth/biofilm, A600, 12 h; higher = more signal
# [6] = growth modulation of vineyard yeast isolate – strain RM11-1a, OD600, basal, 24 h, primary screen (AID 1177);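 also: cultures grown under basal conditions with no added stressor; test concentration not given here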; settings: S. cerevisiae RM11-1a growth, OD600, 24 h; higher = more signal, called active from +8 up or from −8 down
# [7] = growth of efflux-deficient E. coli DRC39 – strain DRC39, OD650, 24 h, E. coli filamentation inducers, primary screen (AID 1178);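 also: growth measured as culture turbidity by optical density at 650 nm; test concentration not given here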; settings: E. coli DRC39 acrAB, higher = more signal, called active from +8 up or from −8 down
# [8] = growth of efflux-deficient E. coli DRC39 – strain DRC39, OD650, 48 h, E. coli filamentation inducers, primary screen (AID 1179);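 also: screen aims at cell division blockers that make cells filament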; settings: E. coli DRC39 delta-acrAB growth, higher = more signal, called active from +8 up or from −8 down
# [9] = viability profiling in RPMI8226 myeloma cells – cell-based, resazurin fluorescence, basal, 24 h, PK04 Diversity Set, profiling panel (AID 1180); settings: higher = more signal;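 also: RPMI8826 multiple myeloma cell line at 5000 cells per well; test concentration not given here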
# [10] = target: E3 ubiquitin-protein ligase XIAP (Homo sapiens) (UniProt P98170); test: small molecules binding XIAP protein – biophysical, small-molecule microarray, fluorescence 635 nm, primary screen (AID 1181); settings: higher = more signal;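 also: score merges 667 nm emission and signal to noise over triplicate slides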
# E3 ubiquitin-protein ligase XIAP (Homo sapiens), sequence (P98170 whole entry, looked up): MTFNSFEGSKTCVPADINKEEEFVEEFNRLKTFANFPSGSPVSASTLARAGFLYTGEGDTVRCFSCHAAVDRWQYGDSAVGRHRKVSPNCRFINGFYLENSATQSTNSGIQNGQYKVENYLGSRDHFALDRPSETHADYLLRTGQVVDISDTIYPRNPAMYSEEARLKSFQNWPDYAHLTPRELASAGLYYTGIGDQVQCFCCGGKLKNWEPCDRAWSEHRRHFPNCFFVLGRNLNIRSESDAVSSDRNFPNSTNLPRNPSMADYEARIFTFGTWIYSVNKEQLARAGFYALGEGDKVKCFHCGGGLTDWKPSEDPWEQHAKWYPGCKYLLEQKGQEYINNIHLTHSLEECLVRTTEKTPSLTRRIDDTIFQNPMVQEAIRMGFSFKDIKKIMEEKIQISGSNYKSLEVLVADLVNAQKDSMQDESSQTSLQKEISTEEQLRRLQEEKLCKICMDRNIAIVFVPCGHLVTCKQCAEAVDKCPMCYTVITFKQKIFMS
Compound,z-score [1],z-score [2],z-score [3],composite z-score [4],z-score [5],z-score [6],z-score [7],z-score [8],z-score [9],composite z-score [10]
COc1ccc(NN2C(C(O)c3ccc(I)cc3)C=CC3C(=O)N(C4CCCCC4)C(=O)C32)cc1 (stereo not given),1.59,0.0997 (inactive),0.28 (inactive),0.526 (inactive),0.726 (inactive),0.475 (inactive),-0.558 (inactive),0.725 (inactive),-0.313,0.144
C=CCC(OC(C)=O)[C@@H]1[C@@H](N(Cc2cccc3ccccc23)C(=O)Cc2ccc(OC)cc2)c2cc(OCCCO)ccc2N1C(=O)Cc1ccc2ccccc2c1 (stereo not given in full),0.687,0.428 (inactive),0.504 (inactive),-0.717 (inactive),-0.853 (inactive),-0.372 (inactive),0.685 (inactive),0.248 (inactive),0.4,0.141
CC(C)(C)N1CC=CC23O[C@@H]4/C=C\CCCOC(=O)C4[C@H]2C(=O)N(CCCCCO)[C@@H]3C1=O (stereo not given in full),-0.144,0.309 (inactive),0.0676 (inactive),-0.22 (inactive),0.481 (inactive),-0.746 (inactive),0.0531 (inactive),-0.0503 (inactive),-0.119,-0.11
COCCOC(=O)N1C(=O)[C@@]2(c3cc(C#CCCO)ccc31)[C@H](c1ccccc1OCCO)N1[C@H](c3ccccc3)[C@H](c3ccccc3)OC(=O)[C@H]1[C@@H]2C(N)=O,-0.0989,1.42 (inactive),-1.49 (inactive),-0.0125 (inactive),-0.0199 (inactive),2.34 (inactive),0.641 (inactive),-0.605 (inactive),-1.45,-0.02
C[C@@H]1ON(c2ccccc2)[C@H](c2ccccc2)[C@H]1C(=O)O,0.0656,0.0157 (inactive),-0.0211 (inactive),0.341 (inactive),0.188 (inactive),0.058 (inactive),-0.636 (inactive),-1.02 (inactive),0.481,-0.0343
C[C@@H]1NC(=O)C([C@@H](C)OCc2ccccc2)NC(=O)[C@@]23C(=O)N[C@@H](Cc4ccccc4)C2[C@H](C)[C@@]2(C)O[C@H]2C3/C=C/C/C=C\CNC1=O (stereo not given in full),-0.847,-0.399 (inactive),0.026 (inactive),-0.0288 (inactive),0.625 (inactive),0.533 (inactive),-0.602 (inactive),-0.426 (inactive),-0.104,-0.291
